{"source": "PubChem BioAssay AID1508600", "about": "(Functional Genomics Laboratory (NCATS/FGL), 2020)", "note": "The campaign covered roughly 53,000 sequences. About 3,700 (7%) were called active. The entries come from a sample that favours actives as a whole. Unmarked numbers belong to inactive results.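 Rule for the calls: active = gene knockdowns whose robust z-score for IL-1 alpha signal is at least 2 or at most -2, so actives lie on both sides; inactive = the rest.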", "data": [{"assay": "Components of the Cytosolic LPS Sensing Pathway: Gene Identification via Genome-wide siRNA Screen;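 note: robust z of the log signal after scaling to non-targeting control siRNA wells of the plate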", "settings": "RAW264.7 macrophages, IL-1a HTRF, actives lie on both sides, screened at 100 nM (by protocol), cells primed 5 h with Pam3CSK4 first", "summary_of_the_method": "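Mouse macrophage line RAW264.7 is transfected with siRNA (100 nM final), grown 48h, primed with TLR ligand Pam3CSK4 5 h and given intracellular LipidA 24 h. IL-1a in supernatant is read by HTRF and viability by luminescence.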", "values": [{"sequence": "GCUAUACAAAGGCUACUCUTT against Hectd3", "z-score": 0.379}, {"sequence": "GCUGAACAAUUUUCAACAATT against Sclt1", "z-score": -0.958}, {"sequence": "GCUAUUCGUUUCUUAUAACTT against Slc19a3", "z-score": 0.83}, {"sequence": "GCUCUUGUAAAUUUGUGAATT against Usp10", "z-score": -0.331}, {"sequence": "GGGAGCAAAGAGGAACAGCTT against Fis1", "z-score": -0.73}, {"sequence": "CCAUACAAGUAUCCGAACUTT against 1700102P08Rik", "z-score": 1.03}, {"sequence": "GGACAAAUUGUAUGGCGAATT against Hecw2", "z-score": -0.402}, {"sequence": "GGAGUGAAAUUUACUGGGUTT against Hdgfl3", "z-score": 1.28}, {"sequence": "CCUUUAGGUACCACGAGUGTT against Large2", "z-score": -0.965}, {"sequence": "GGAAACCUUUUACCUUUAATT against Padi1", "z-score": -0.874}, {"sequence": "GGAUUCUUCGCUCCAAUGATT against Pacs1", "z-score": 0.73}, {"sequence": "GGGCAAGUUCCAUCUCCUUTT against Cdc42ep2", "z-score": "-2.2 (active)"}, {"sequence": "GCCCAUUAUGGUUAAAGAATT against Ccnb3", "z-score": -0.311}, {"sequence": "GGAGUCCUUUAAGAUUAUATT against Pex13", "z-score": 1.3}, {"sequence": "CGCACAAAGGAUUUUUGUATT against Epha7", "z-score": -0.064}, {"sequence": "CCCAAAACGGUAGCUUAAGTT against Rcc1", "z-score": -0.0143}, {"sequence": "GCAGAAAAACAUCCACGACTT against Spn", "z-score": "-2.01 (active)"}, {"sequence": "GCUACCUAUGCCAAUAUCATT against Efemp1", "z-score": -0.787}, {"sequence": "GGCUGUGAGAUAGAUCUAATT against Arhgef40", "z-score": "2.07 (active)"}, {"sequence": "GGAUCAAAUUACAGAUCUUTT against Eef1e1", "z-score": 1.81}, {"sequence": "GGAUUCAGGCUGGAAAAUATT against Clrn1", "z-score": -1.04}, {"sequence": "GCUCUCCAUUACGUGCUUGTT against Rrp9", "z-score": 1.39}, {"sequence": "GCCGGUGACUUUCUAAUUUTT against Yrdc", "z-score": -1.32}, {"sequence": "GGCGGACGUGAAGAACUUGTT against Letmd1", "z-score": 1.28}, {"sequence": "CCUAGUGAUUAAAGGGAUGTT against Prss43", "z-score": 1.19}, {"sequence": "GGCAGCAGAGAACAAGAAATT against Serbp1", "z-score": -1.43}, {"sequence": "GGGAAAUGGUGAAUCACAGTT against Dpp8", "z-score": "2.25 (active)"}, {"sequence": "GCACUUUGACAUUUUGGUATT against Arl4c", "z-score": -0.0352}, {"sequence": "GGUAAUGAGCAGAUGAAGCTT against Sgta", "z-score": 0.622}, {"sequence": "GGCUUUUUAGGAAACUAUATT against Olfr361", "z-score": "2.12 (active)"}, {"sequence": "GGAUAUUCAUGUUUCAUUGTT against Vipr2", "z-score": 0.836}, {"sequence": "GGUGCAGUUUCUCCUCUUUTT against Pla1a", "z-score": "2.09 (active)"}, {"sequence": "GGGAGCUAAUGAGCAAGGATT against Galk1", "z-score": "2.5 (active)"}, {"sequence": "CCCAAUCCUGUCAAUAGUCTT against Gfpt1", "z-score": -0.911}, {"sequence": "GGAGGAUCCUGCUAUUCCATT against 4930583K01Rik", "z-score": "-2.24 (active)"}, {"sequence": "GGGUGGCUAUGGACAAAAATT against Arl5c", "z-score": 0.887}, {"sequence": "GGUAACGAUGCUGGAAUUCTT against Sdcbp", "z-score": "4.37 (active)"}, {"sequence": "GGAAAACUCAAAGUGCUGATT against Paqr7", "z-score": 0.512}, {"sequence": "GGAACAUCAUCCACUGGAATT against Crhr1", "z-score": "6 (active)"}, {"sequence": "GGGAGAUGAUUAGUUCAUUTT against Mad1l1", "z-score": 0.654}, {"sequence": "GGUCUCGCUCCAAGGAAGATT against Tra2b", "z-score": "2.56 (active)"}, {"sequence": "CCGUCUUUGUGCUAUGCUGTT against Sstr4", "z-score": 1.56}, {"sequence": "GGGAAGUUCAGUUCAAUACTT against Hps4", "z-score": 1.11}, {"sequence": "GUACUAGCUAAUUGGGCCATT against Speer4b", "z-score": 0.651}, {"sequence": "GGAAGUCUUAGAAGUAGCCTT against Diaph3", "z-score": 0.691}, {"sequence": "GCAUACAACUGUUCAUAGATT against Nsrp1", "z-score": -0.476}, {"sequence": "GGCCUGAACUUUUUAUUGATT against Olfr533", "z-score": "-2.19 (active)"}, {"sequence": "GGAUUGUCCUUGAUGGCUGTT against Plek2", "z-score": -0.116}, {"sequence": "GGCAGUGGAGUUAACAACATT against Dsg1b", "z-score": -0.12}, {"sequence": "GGAAUCUGUCAUGUGAAUATT against Slc1a5", "z-score": -0.0766}, {"sequence": "GCUACGGAUGCUUUUCAAATT against Ube2i", "z-score": -0.351}, {"sequence": "GCAAGUUGUCAAAUCUAAATT against Tspan13", "z-score": 1.42}, {"sequence": "GGUGCUCCACAACACCUAUTT against 2510039O18Rik", "z-score": "2.05 (active)"}, {"sequence": "GGAAGACAAUGAUGAUGUUTT against Clns1a", "z-score": -1.82}, {"sequence": "GGGAAGUCUACAUAAAUCCTT against Gpr176", "z-score": -0.544}, {"sequence": "GGAGCGAUUUGCUGGUGUGTT against Rps16", "z-score": 1.19}, {"sequence": "CCUUCUAAAUACUGAUUUGTT against Ugt2b38", "z-score": 0.699}, {"sequence": "GGAAAGAAGAAGAGUCUAATT against Nucb2", "z-score": 0.994}, {"sequence": "GGUAUAAGGAUUCUUUGAATT against Alg13", "z-score": "-2.8 (active)"}, {"sequence": "GGUCUAUGAAGAGAAGACUTT against Mtres1", "z-score": 0.8}, {"sequence": "CGAAGGAGUCAAAACUGGGTT against Klk1b8", "z-score": -1.79}, {"sequence": "GCCAUACGAUCUGCAUUUCTT against Zbtb38", "z-score": -1.85}, {"sequence": "GCAAUGACAGAACAUACAGTT against Cts7", "z-score": 1.67}, {"sequence": "GGAAGUGAAUAUUGAGUUUTT against Bccip", "z-score": "2.04 (active)"}, {"sequence": "CCAUUGUCACUCCUAGUGUTT against Olfr1361", "z-score": 1.03}, {"sequence": "GGACUCAGAAGUGAACAUATT against Spata7", "z-score": -0.916}, {"sequence": "GGGAUGUGUCCUGACUUUUTT against Zfp941", "z-score": -0.402}, {"sequence": "GCUCCAUGAAACCCACUCUTT against Zmiz1", "z-score": -0.656}, {"sequence": "GGGUCCUUUUUAGCUGUAGTT against Vdac1", "z-score": "3.83 (active)"}, {"sequence": "GGCAUGAUGUUCAUGGAUATT against Nup62", "z-score": "-2.04 (active)"}, {"sequence": "CCGGACCAUCUUCGACAGUTT against Pmepa1", "z-score": -0.783}, {"sequence": "CCUGCCAAUCUGUCUAAGUTT against Haus1", "z-score": -0.121}, {"sequence": "GCACUUGUGACUUAUUGGATT against Vmn2r-ps11", "z-score": 0.506}, {"sequence": "GGACCAGUUACUUUAACAUTT against Pkdrej", "z-score": 0.555}, {"sequence": "GGAUAUUCAGCACUGGGAATT against Rrm2", "z-score": -0.525}, {"sequence": "CCAGGUUCUCCGAAUCUCUTT against Cpa1", "z-score": -0.854}, {"sequence": "GGGUGUGCAUUUGUACUACTT against Smad9", "z-score": 1.21}, {"sequence": "GGAUGUCUAACCCAAAUAGTT against Ly6e", "z-score": "2.74 (active)"}, {"sequence": "CCUCUACGAUGACUGGAUGTT against Sh3bp1", "z-score": 0.227}, {"sequence": "GCUACAGAUUAGGGACAUATT against Pcdhb2", "z-score": "4.53 (active)"}, {"sequence": "GGCCAUAUCUUAAAGUUAATT against Hcfc1r1", "z-score": -0.246}, {"sequence": "GGAACUCAGUCAGGACCAATT against Hnf4aos", "z-score": 0.954}, {"sequence": "GGUGGUUUGUGUUACAUUUTT against Ifnar2", "z-score": "2.38 (active)"}, {"sequence": "CCGUCAGUGAAUUCUUGAATT against Birc5", "z-score": 0.342}, {"sequence": "GGUUUCUAUAAAUCUCCCUTT against Eif4b", "z-score": 0.895}, {"sequence": "GGAGUUUCGCAUGAGCCUGTT against Shroom1", "z-score": -0.0803}, {"sequence": "GCCCAAAAAUACUGGAUAUTT against Atp6ap2", "z-score": -2}, {"sequence": "GGCUAAGACUAUGUUGUAATT against Smcp", "z-score": -1.48}, {"sequence": "GGCUGUGUCAUCACCAUCUTT against Acot7", "z-score": -1.31}, {"sequence": "GCCCUAGGAGGAACUGAGUTT against Olfr458", "z-score": "-2.54 (active)"}, {"sequence": "GGUCAACCUCAAAGUCUUUTT against Il17a", "z-score": 0.581}, {"sequence": "GCAGCUCAAUUAGAGUCCATT against Gart", "z-score": -0.11}, {"sequence": "GGAUGAAGAUGGAGAUCUUTT against Tfg", "z-score": "2.14 (active)"}, {"sequence": "GGUCAGCAUUAUCAAGCCUTT against Hsd11b2", "z-score": 0.159}, {"sequence": "GGACAGUUUACUCCAGAUATT against Foxc1", "z-score": "2.84 (active)"}, {"sequence": "GGCUGAUUAGAAUACCUCCTT against Adra2b", "z-score": 0.352}, {"sequence": "GGUAUUUGGAGUACCCUUUTT against Arhgap11a", "z-score": 0.196}, {"sequence": "GGUCAAGUCAGUAACUGCATT against Olfr10", "z-score": 0.747}, {"sequence": "GCUGGUAUGACCAAGAGAATT against Mutyh", "z-score": 0.679}, {"sequence": "GCGAUUGAUGAAUUUCGACTT against Atp9b", "z-score": 0.616}, {"sequence": "GGUUAUUCUGGCUAUGGGCTT against Taf15", "z-score": "-2.22 (active)"}, {"sequence": "GGUUAAACUACAACAGUUGTT against Tmco5", "z-score": 1.04}, {"sequence": "GCCGUGGAUCGAAUAAUUCTT against Coq7", "z-score": -1.03}, {"sequence": "GCUAACCAUGUGACAAUAATT against Timm8a1", "z-score": -1.39}, {"sequence": "GGGAGCCAAAGUGAGAUUUTT against Azin2", "z-score": 0.736}, {"sequence": "GCCGGACUUCCCAUCUGUUTT against Srebf1", "z-score": -0.784}, {"sequence": "GGAAGCAACUUGGAAUUUGTT against Ctnna3", "z-score": 0.886}, {"sequence": "CCACGGUUAUGAUGACGACTT against Dyrk1b", "z-score": 1.89}]}]}
